High-throughput results (PubChem BioAssay)
MCF10A rereplic: induces DNA re-replication in MCF 10a normal breast cells | hit rate 2.9% among 350,000 | MCF 10A DNA re-replication, Hoechst nuclear intensity, 48 h | Potency, µM (doses to about 46.1 µM), usual class: activators; further: nearly all actives have a fitted effect of over 50% in size
Giardia kill: kills Giardia lamblia | Giardia lamblia trophozoite viability | activity change, % at 7.66 µM, hits read low | hit rate 0.15% among 340,000; in the data active means activity change below about -80%; inconclusive means between about -30% and that limit;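 further: parasites exposed to compound for two days anaerobically before the ATP read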
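Media and compound were dispensed first, then trophozoites at 100 cells/well; plates sat 48 hrs at 37 deg C without oxygen before ATP luminescence reagent was added and read after 15-30 min at room temperature.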
VP16 counter: Gal4-VP16 reporter inhibition counter-screen; Potency, µM (doses to about 53.6 µM), most hits filed as inhibitors; AID 2546; hit rate 3.5% among 310,000; Drosophila S2 Gal4-VP16 UAS-luciferase, luminescence, 20 h;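 further: Gal4-VP16 expression switched on by copper sulfate through the metallothionein promoter; nearly all actives have a fitted effect of over 50% in size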
RORg inh: ROR gamma (mouse) transcription inhibition; P51450; Drosophila S2 Gal4-RORgamma UAS-luciferase reporter, 20 h; Potency, µM (titrated, usually from 53.6 µM), actives largely listed as inhibitors; hit rate 5.4% among 310,000; further: nearly all actives have a fitted effect of over 60% in size
Target sequence (P51450 whole entry, looked up, the tested form may be a part): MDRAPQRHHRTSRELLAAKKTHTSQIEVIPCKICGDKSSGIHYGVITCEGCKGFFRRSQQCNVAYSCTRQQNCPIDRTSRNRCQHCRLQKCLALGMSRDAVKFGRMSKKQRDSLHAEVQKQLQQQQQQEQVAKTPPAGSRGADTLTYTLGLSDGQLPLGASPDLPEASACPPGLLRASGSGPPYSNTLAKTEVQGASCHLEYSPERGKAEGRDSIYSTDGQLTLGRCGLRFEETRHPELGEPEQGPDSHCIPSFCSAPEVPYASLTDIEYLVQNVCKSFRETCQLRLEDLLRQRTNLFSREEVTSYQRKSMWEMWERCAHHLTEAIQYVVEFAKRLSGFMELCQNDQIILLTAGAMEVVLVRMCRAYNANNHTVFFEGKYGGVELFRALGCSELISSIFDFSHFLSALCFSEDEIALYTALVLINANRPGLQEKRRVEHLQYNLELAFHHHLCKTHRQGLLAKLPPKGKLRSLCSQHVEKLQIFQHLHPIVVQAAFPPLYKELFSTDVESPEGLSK
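In this cell-based reporter format, copper sulfate (700 uM final) drives Gal4–ROR gamma fusion expression from a metallothionein promoter in Drosophila Schneider cells; compounds preincubated 1 hr, reporter read after 20 hr at ambient temperature.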
Chronic BCR inh: inhibitors of chronic active B-cell receptor signaling | AID 493014 | hit rate 0.05% among 340,000 | Potency, µM (series often up to 46.1 µM), actives largely listed as inhibitors | ABC-DLBCL IkBa-CBG/CBR reporter, luminescence ratio, 4 h; active means well fitted inhibition curve with a large enough effect in the signal ratio, with a control signal flat, not every such curve was filed as active; inconclusive means small, poorly fitted or top-dose-only effect, or effect the other way, or a change in a side signal; the % refers to the signal ratio
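TMD8 human ABC-DLBCL cells with doxycycline-inducible IκBα–green luciferase fusion and unfused red luciferase, in 0.5% FBS medium; compounds up to 46 uM, 4 h at 37C. Green/red luminescence ratio, filter-overlap corrected, fitted to concentration-response curves.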
SW480 rerep: DNA re-replication induction in SW480 cells; SW480 DNA re-replication, Hoechst DNA content imaging, 48 h; Potency, µM (doses to about 46.1 µM), most hits filed as activators; hit rate 1.8% among 340,000; further: nearly all actives have a fitted effect of over 55% in size
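250 cells/well; 23 nL cpd via pin tool; 48 hr, 37 C, 5% CO2; Hoechst 40 min; imager read of total nuclear intensity, ex 405/em 500-530 nm.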
A number is an active result; i = inactive; ? = inconclusive; nt = not tested or not shown; ! = not active in a repeat; [ ] = remark or other dose. Compounds with a hit are over-represented: about 8.3% of the library has one in this group of screens. Unless noted, the call rests on the fitted dose curve; in most records, active means well fitted curve in the direction sought with a large enough effect; inconclusive means small, poorly fitted or top-dose-only effect, or another doubt; inactive means no such curve, though single readings can be large; an effect the other way counts as inactive or inconclusive.

SMILES	MCF10A rereplic	Giardia kill	VP16 counter	RORg inh	Chronic BCR inh	SW480 rerep
CCn1nc(NC(=O)Cc2ccc(OC)cc2)c2cc3cc(C)ccc3nc21	1.84µM	i	i	i	i	7.31µM
CC(=O)N1CCN(S(=O)(=O)c2cccc(C(=O)OCC(=O)N(Cc3ccccc3)C(C)(C)C)c2)CC1	7.3µM	i	nt	nt	i	i
Cc1cc(C)c2nc(C(F)(F)F)nc(N3CCN(C(=O)c4ccco4)CC3)c2c1	?	i	0.89µM	1µM	nt	i
Cc1sc(NC(=O)CN(Cc2ccc(F)cc2)C(=O)C(C)C)c(C(N)=O)c1C	?	i	i	i	?	i
O=C(CCn1c(=S)[nH]c2cc3c(cc2c1=O)OCO3)NCc1cccc(Cl)c1	?	i	?	?	i	?
Cc1ccnc(NC(=S)NC(=O)c2cccs2)c1	i	?	4µM	2.2µM	?	i
N/C(=N\NC(=O)c1cccc(F)c1)c1cc2ccccc2oc1=O	i	i	3.55µM	1µM	?	i
CCN(CC(=O)Nc1ccc(N2CCOCC2)cc1)Cc1nc2ccccc2c(=O)[nH]1	i	i	13µM	4µM	i	i
Cc1ccc(S(=O)(=O)Nc2ccccc2N2CCCCC2)cc1	16µM	i	nt	nt	?	?
O=C(/C=C/c1cccs1)NCc1ccc2c(c1)OCO2	i	i	i	i	i	i
NC(=O)c1ccccc1NC(=O)/C=C/c1ccc(Cl)cc1	i	i	i[0.365 µM]	i	?	i
CCOc1ccc(NC(=O)C(CC(=O)O)Cc2ccccc2)cc1 (stereo not drawn)	i	i	i[10 µM]	i	i	i
CC1C(=O)N2CCCc3cc(S(=O)(=O)N4CCN(c5ccccc5F)CC4)cc1c32 (stereo not drawn)	i	i	?	i	i	i
CNC(=S)N/N=C/c1c(C)nn(-c2cccc(Cl)c2)c1Cl	i	i	1.3µM	2µM	?	i
CC(=O)Nc1cccc2ncccc12	i	i	i	i	i	i
O=c1[nH]c2cc(Br)cnc2nc1/C=C(\O)c1ccc(F)cc1	7.31µM	i	i	i	?	i
CC(=O)Nc1ccc(S(=O)(=O)Nn2cnnc2)cc1	i	i	i	i	i	i
Cc1[nH]nc2c1C(c1cc(Br)cs1)C(C#N)=C(N)O2 (stereo not drawn)	?	i	7.1µM	0.71µM	?	?
COc1ccc(Cc2nnc(NS(=O)(=O)c3ccc(Cl)cc3)s2)cc1OC	i	i	i	i	?	i
Cc1nn(-c2ccc(C(=O)NCC(c3ccco3)N3CCCC3)cc2)c(C)c1Cl (stereo not drawn)	?	i	nt	nt	i	i
O=C(Nc1ccc(Cl)cc1Cl)c1ccc2c(c1)OCCO2	i	i	nt	nt	?	i
COc1ccc(C(=O)Nc2ccc(-c3ccc(NC(=O)c4ccc(OC)cc4)c(OC)c3)cc2OC)cc1	2.31µM	i	i	i	i	i
COc1ccc(CCc2ccc3ccccc3n2)cc1	18µM	?	nt	nt	nt	i
COc1cccc(-n2c(CCn3nc(C)c([N+](=O)[O-])c3C)n[nH]c2=S)c1	i	i	i	?	i	i
COc1cc(NC(=S)NCCCO)c(OC)cc1Cl	i	i	i	i	i	i
SMILES	MCF10A rereplic	Giardia kill	VP16 counter	RORg inh	Chronic BCR inh	SW480 rerep
Cc1ccccc1C(=O)NC(=S)Nc1ccccc1C(=O)O	i	i	i	i	?	i
CC(=O)N(Cc1nc2sc(C)c(C)c2c(=O)[nH]1)C1CCCC1	i	i	?	10µM	i	i
O=C(CCl)Nc1cccc(Oc2ccccc2)c1	?	i	?	10µM	?	i
O=C(CCCN1C(=O)/C(=C\c2cccs2)SC1=S)Nc1ccc(O)cc1	i	i	?	?	?	21µM
COc1ccc(CC(=O)Nc2ccc(S(=O)(=O)Nc3ncccn3)cc2)cc1OC	i	i	i	i	i	16µM
CNC(=S)N/N=C/c1ccccc1Cl	i	i	5.6µM	4µM	?	i
COc1ccc(-c2cc(CC3(C(=O)O)CCN(C(=O)OC(C)(C)C)CC3)on2)c(OC)c1	i	i	i	i	i	i
O=C(NNC(=O)c1ccccc1O)c1ccc(NS(=O)(=O)c2ccc(F)cc2)cc1	i	i	nt	nt	?	?
CCOc1ccc(-c2cc(CCCC(=O)NCc3ccco3)no2)cc1	i	i	?	0.112µM	?	i
Cc1ccc2nc3c(cc(C(=O)NCCc4ccccc4)c(=N)n3CCN3CCOCC3)c(=O)n2c1	18µM	i	i	i	i	5.2µM
COc1ccc(Cn2c(N)c(C#N)c3nc4ccccc4nc32)cc1OC	?	i	i	i	i	10µM
O=C(N/N=C/c1c(Cl)cccc1Cl)c1ccc(F)cc1	i	i	i	11.2µM	?	i
CC(C)c1ccc(NC(=O)C2CCN(c3ncnc4c3nc3n4CCCCC3)CC2)cc1	16.4µM	i	i	i	i	?
CCOC(=O)C1=CN(Cc2cccc(-c3ccc4c(c3)OCO4)c2)S(=O)(=O)N(C)C1C (stereo not drawn)	?	i	nt	nt	i	?
COc1ccc(NC(=O)c2ccc(C(=O)Nc3ccc(OC)cc3OC)cc2)c(OC)c1	i	i	i	i	i	5.17µM
C/C(=C\C(=O)c1ccc(Br)cc1)NNC(=O)c1ccc(O)cc1	i	i	4.47µM	5.01µM	?	?
CC(=O)c1ccc(-c2ccc(C(=O)NC3CC(C)(C)NC(C)(C)C3)o2)cc1	i	i	nt	nt	i	i
CN(C)c1oc(-c2ccccc2)nc1C#N	i	i	i	i	i	i
NC(Cc1ccccc1)C(O)c1ccco1 (stereo not drawn)	nt	i	i	i	nt	nt
CCN(CC)c1ccc(/C=N/NC(=O)c2ccc([N+](=O)[O-])cc2)cc1	i	i	i	i	i	i
CN1CCN(c2ccccc2/C=C2/C(=O)Nc3ccccc32)CC1	i	i	i	i	?	i
CC(NC(=O)CSc1ccccc1)c1ccccc1 (stereo not drawn)	i	i	i	i	i	i
Cc1ccc(/C=C2\SC(=S)N(CCCC(=O)Nc3ccc(O)cc3)C2=O)cc1	i	i	nt	0.05µM	?	i
Cc1ccccc1C(=O)NNC(=O)C12CC3CC(CC(C3)C1)C2	i	i	i	i	i	i
Oc1cccc(C(O)CNCc2ccc(OCc3ccc(Cl)cc3Cl)cc2)c1 (stereo not drawn)	15µM	i	i	i	i	?
COc1cccc(/C=N\NC(C)=O)c1OC/C=C/c1ccccc1	i	i	11µM	8.9µM	?	?
